Measured values published in article PMC4336329 (PLoS ONE, 2015).
In all, about 310,000 compounds went through this assay and about 14,000 (4.5%) showed an effect of 50% or more. The effect is printed as a negative number. Only a selection was taken, and strong results are over-represented in it overall.

Target: human ether-à-go-go-related gene (hERG) potassium channel (human, UniProt Q12809)
Experiment: primary screen, population patch clamp on CHO cells stably expressing hERG; higher = less effect of the substance
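Further: peak tail current of the secondary pulse compared with the same well before compound.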

Chain of human ether-à-go-go-related gene (hERG) potassium channel (Q12809 whole entry, looked up): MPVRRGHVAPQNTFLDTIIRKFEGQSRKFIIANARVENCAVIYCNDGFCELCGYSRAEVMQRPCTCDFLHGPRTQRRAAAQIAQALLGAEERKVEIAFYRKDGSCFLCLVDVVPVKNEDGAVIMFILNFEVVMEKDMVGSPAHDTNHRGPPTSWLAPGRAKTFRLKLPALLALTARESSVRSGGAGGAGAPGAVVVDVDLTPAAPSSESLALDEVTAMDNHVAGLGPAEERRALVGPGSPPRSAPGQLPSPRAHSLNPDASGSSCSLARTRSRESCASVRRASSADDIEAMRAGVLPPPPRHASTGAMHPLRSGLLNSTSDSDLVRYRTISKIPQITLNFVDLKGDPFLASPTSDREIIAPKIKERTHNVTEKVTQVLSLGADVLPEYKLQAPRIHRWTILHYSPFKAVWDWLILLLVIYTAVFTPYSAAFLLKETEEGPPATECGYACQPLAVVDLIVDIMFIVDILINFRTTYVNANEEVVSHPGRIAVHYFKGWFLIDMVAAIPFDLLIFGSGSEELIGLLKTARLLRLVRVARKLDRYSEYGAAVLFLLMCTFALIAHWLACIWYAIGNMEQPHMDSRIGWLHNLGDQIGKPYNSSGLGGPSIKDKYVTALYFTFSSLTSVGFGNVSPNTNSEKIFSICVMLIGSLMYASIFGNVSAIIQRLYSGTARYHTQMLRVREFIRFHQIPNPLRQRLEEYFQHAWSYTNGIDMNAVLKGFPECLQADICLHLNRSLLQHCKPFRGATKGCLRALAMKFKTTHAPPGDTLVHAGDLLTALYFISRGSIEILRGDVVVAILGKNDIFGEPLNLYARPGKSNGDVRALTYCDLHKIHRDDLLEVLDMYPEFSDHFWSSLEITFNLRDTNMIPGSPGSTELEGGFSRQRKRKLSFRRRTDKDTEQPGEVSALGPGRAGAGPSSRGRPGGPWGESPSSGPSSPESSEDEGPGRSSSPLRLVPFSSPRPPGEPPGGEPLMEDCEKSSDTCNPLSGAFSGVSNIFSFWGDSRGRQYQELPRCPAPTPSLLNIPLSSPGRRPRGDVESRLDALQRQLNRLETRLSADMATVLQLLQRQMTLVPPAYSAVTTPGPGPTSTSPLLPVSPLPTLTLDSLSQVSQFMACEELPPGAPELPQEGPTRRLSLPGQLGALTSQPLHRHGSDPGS

Compound	hERG current change (%, negative = inhibition) at 10uM [%]
Cc1ccc(-n2nc(C)c(Sc3ccccc3[N+](=O)[O-])c2N)cc1	-17.2
C[n+]1cccc(C2C(C#N)=C(N)Oc3c2ccc2ccccc32)c1.[I-] (stereo not shown)	13.7
COc1cccc(N2C(=O)CC(N3CCN(C(=O)c4ccco4)CC3)C2=O)c1 (stereo not shown)	9.29
CCOC(=O)N1CCN(c2cc(C)nc3nc(C)nn23)CC1	-32.9
CN(CCc1ccccc1)c1ccc([N+](=O)[O-])cn1	2.08
CCOC(=O)N1CCN(C(=O)/C(=C/c2ccc(OC)c(OC)c2)NC(=O)c2ccccc2)CC1	-34.5
CCN(C(=O)CN1C(=O)NC(c2ccccc2)(c2ccc(C)c(C)c2)C1=O)C1CCS(=O)(=O)C1 (stereo not shown)	-53.4
CCCCNC(=O)c1onc(CSc2ccc(F)cc2)c1C(=O)NCCCC	-10.2
CCc1ccc(NC(=S)NC2CC3CCCC(C2)N3Cc2cccs2)cc1 (stereo not shown)	-20.4
CCOC(=O)C1CCCN(C(=O)COc2ccc(S(=O)(=O)N(CC)c3ccccc3)cc2)C1 (stereo not shown)	-51.8
CCN(CC(=O)Nc1c(F)cccc1F)C(=O)C1CCN(C(=O)c2ccc(F)cc2)CC1	4.59
CC(=O)c1ccc(NC(=O)N2CCCC(C(=O)c3ccc4c(c3)OCO4)C2)cc1 (stereo not shown)	-16.4
Cc1nnc(SCC(=O)NC2CCCc3c2cnn3-c2ccccc2F)o1 (stereo not shown)	20.5
CN(C)CCCNc1ccc(-c2n[nH]c(=O)c3ccccc23)cc1[N+](=O)[O-]	1.1
CCN(CC(=O)NCc1ccc(Cl)cc1)C(=O)Cc1ccc(OC)cc1	-75.7
COc1ccc(CN(CC(=O)NC2CCCC2)C(=O)c2ccc(-c3ccccc3)[nH]2)cc1	-19.9
CN(C)CC1CCCCC1OC(=O)c1ccc(Cl)cc1 (stereo not shown)	-28.5
CCCCOc1ccc(CSC(=N)N)cc1[N+](=O)[O-].Cl	-64.1
COc1ccc(NC(=O)CCNS(=O)(=O)c2ccc3c(c2)CCC(=O)N3)cc1	-2.85
CC(=O)c1ccc(-c2ccccc2OC(F)(F)F)o1	-10.7

Compound	hERG current change (%, negative = inhibition) at 10uM [%]
O=C(N/N=C/c1ccccn1)C1CC1	-69.4
CCc1ccc(OCC(=O)N/N=C/c2cc([N+](=O)[O-])ccc2N2CCOCC2)cc1	-14.6
CCOC(=O)N1CCN(C(=O)c2cc3cc(C)ccc3[nH]2)CC1	-7.43
Cc1ccc2nc(N3CCN(C=O)CC3)nc(-c3ccccc3)c2c1	-56
COc1cc(/C=N/NS(=O)(=O)c2ccc(Br)cc2)ccc1O	1.58
O=C(Nc1nc2ccccc2n1CCN1CCCCC1)C1CCCCC1	-61.2
CCCCN=C(NNc1ccc(Br)cc1)C(=O)OCC	3.69
O=C(NCc1cccc(Cl)c1)c1ccc(CS(=O)Cc2ccccc2Cl)o1 (stereo not shown)	-3.52
O=C(CSc1ccccn1)NCc1ccc2c(c1)OCO2	3.5
COc1ccccc1C(=O)Nc1c(C(=O)N(CCN(C)C)Cc2ccco2)oc2ccccc12	-82.7
Cc1ccc(C)c(C(=O)C(C)OC(=O)CN2C(=O)NC3(CC(C)CC(C)(C)C3)C2=O)c1 (stereo not shown)	23.2
COc1ccccc1C(=O)C1CCCN(Cc2cccc(OCCO)c2)C1 (stereo not shown)	-19.6
CCN(CC(=O)Nc1c(F)cccc1F)C(=O)COc1ccc2c(c1)CCC2	-2.81
O=C(CSc1cn(CC(=O)N2CCOCC2)c2ccccc12)N1CCOCC1	12.8
COc1ccccc1C(=O)Nc1c(C(=O)N2CCN(C)CC2)oc2ccccc12	-45.2
Cc1ncc(CN2CCC(CO)(CCOc3ccccc3)CC2)s1	-70.1
Cc1cccc(NC(=O)NC2(C)CCS(=O)(=O)C2)c1 (stereo not shown)	6.52
Cc1ccc2ccc(C(Nc3ccccn3)c3ccccc3)c(O)c2n1 (stereo not shown)	-3.72
Cc1ccc2nc(-c3ccccc3O)c(Nc3ccc4c(c3)OCCO4)n2c1	9.98
Nc1nccnc1C(=O)OCC(=O)c1ccc[nH]1	-0.119

Compound	hERG current change (%, negative = inhibition) at 10uM [%]
O=[N+]([O-])c1ccc(OCCCCCN2CCOCC2)cc1	-58.6
O=C(Nc1ccc(F)cc1F)N1CCN(c2ncccn2)CC1	-8.77
CCC(=O)c1c[nH]c(C(=O)NCc2ccccc2OC)c1	-6.15
COc1cc(NC(=O)CN2CCN(CC(=O)Nc3ccccc3OC)CC2)cc(OC)c1	0.0651
Cc1csc(NC(=O)c2ccccc2[N+](=O)[O-])n1	2.69
c1ccc(-n2c(SCc3nc(-c4cccs4)no3)nnc2-c2ccco2)cc1	-42.6
CC(=O)N1CCN(C(=O)c2ccc(-n3c(C)ccc3C)cc2)CC1	-1.54
O=C(c1ccccc1)c1c[nH]c(C(=O)NCCCn2ccnc2)c1	5.27
CCOc1cc(/C=N/Nc2cc(C)nc3ccc(C)cc23)ccc1O	11.1
O=C1CN(C(=O)/C=C/c2ccc(Cl)cc2Cl)CCN1	-19.2
Cn1c(=O)n(C)c2cc([N+](=O)[O-])c(N3CCN(C(=O)c4ccc(F)cc4)CC3)cc21	-44
NS(=O)(=O)c1cccnc1Nc1cccc(Cl)c1Cl	-3.35
Cc1ccc(C(=O)N2CCOCC2)cc1Cl	2.91
COc1ccc(O)c(CN2CCC(n3nccc3NC(=O)C3CCCC3)CC2)c1	-50.8
O=C(Nc1nnc(-c2ccc(F)cc2)o1)c1ccc(S(=O)(=O)N2CCOCC2)cc1	-6.82
CCOc1ccc(NC(=O)c2ccc(Br)o2)c([N+](=O)[O-])c1	5.5
O=C(O)C(=O)O.O=[N+]([O-])c1ccc(N2CCN(Cc3ccc([N+](=O)[O-])o3)CC2)cc1	-71.1
CC(=O)c1ccc(Oc2ncnc(N)c2[N+](=O)[O-])cc1	12.4
